High-throughput results: PubChem, National Center for Advancing Translational Sciences (NCATS)
ALDH1A1 inh: qHTS Assay for Inhibitors of Aldehyde Dehydrogenase 1 (ALDH1A1); Aldehyde dehydrogenase 1A1 (Homo sapiens), P00352; Purified ALDH1A1, NADH fluorescence, propionaldehyde substrate; Potency, µM (highest dose often 75.3 µM), for the others: top-dose activity, negative = inhibition, most hits filed as inhibitors; actives 7.3% (n = 220,000); AID 1030, 2008; active = well fitted inhibition curve with a large enough effect, not every such curve was filed as active; inconclusive = small, poorly fitted or top-dose-only effect, or another doubt; inactive = no such curve, though single readings can be large or run the other way;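 note: potency is the fitted concentration of half-maximal effect; plate controls were no enzyme wells and a reference inhibitor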
IMPase cell inh: qHTS Assay for Identifying the Cell-Membrane Permeable IMPase Inhibitors; Inositol monophosphatase 1 (Rattus norvegicus), P97697; 120,000 tested, under 10 active; CHO-M1 cells, IP1 accumulation, HTRF TR-FRET ratio; inhibition (IP1 accumulation), % at 46.1 µM; active = well fitted curve in the direction sought with a large enough effect in the signal ratio, not every such curve was filed as active; inconclusive = small, poorly fitted or top-dose-only effect, or a change in a side signal; inactive = no such curve, though single readings can be large or run the other way; the % refers to the signal ratio;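 note: cells stimulated with carbachol in lithium chloride buffer; plate controls were DMSO basal wells for no effect and reference inhibitor wells for full effect; higher means more IMPase inhibition seen as more IP1 and lower FRET ratio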
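Carbachol-driven Gq signalling in CHO-M1 cells (2000/well) generates IP1. Compounds that block IMPase raise IP1 and so reduce the FRET signal from Eu-anti-IP1 and d2-IP1 after a 10 min room-temperature lysis.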
PNC inhibitor: High Content Assay for Compounds that inhibit the Assembly of the Perinucleolar Compartment | PC3M PTB-GFP, PNC prevalence imaging, 16 h; stronger effect = lower value | activity change (PNC), negative = inhibition, % at 10 µM | actives 3.1% (n = 140,000) | AID 2417, 2010;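 active = readout at or below -70, meaning at least 70% loss of cells showing the perinucleolar compartment, a nuclear body marking cancer cells; inconclusive = readout between -30 and a set limit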;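 note: plate controls were DMSO wells for no effect and camptothecin positive control wells for full effect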
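PC3M cells stably expressing PTB-GFP, 750–1000 cells/well, treated 16 h at 37 °C with compound (23 nl of library stock), in duplicate. After paraformaldehyde fixation and Hoechst stain, imaged at 20x; PNC prevalence scored by image analysis.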
IMPase Li inh: qHTS Assay for Identifying the Cell-Membrane Permeable IMPase Inhibitors: Potentiation with Lithium; CHO-M1 cells, IP1 TR-FRET (IP-One), carbachol + lithium; Potency, µM (highest dose often 59.4 µM), inactives show at the top dose activity, negative = IMPase inhibition, usual class: inhibitors; actives 0.35% (n = 210,000); AID 1457, 2008;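 note: IP1 builds up when IMPase is blocked and the TR-FRET signal falls; potency is the fitted concentration of half-maximal effect; plate controls were basal vehicle for no effect and high inhibitor control for full effect; nearly all actives have a fitted effect of over 50% in size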
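Steps: plate 2000 CHO-M1 cells per well and culture 16–30 h; add compound and lithium; incubate 30 min, 37C; add d2-IP1 tracer and Eu cryptate anti-IP1 antibody in lysis buffer; read after 10 min at room temperature.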
HPGD inh: qHTS Assay for Inhibitors of HPGD (15-Hydroxyprostaglandin Dehydrogenase); 15-hydroxyprostaglandin dehydrogenase [NAD(+)] (Homo sapiens), P15428; purified HPGD, NADH fluorescence kinetic, PGE2 substrate; Potency, µM, inactives show at the top dose activity change, negative = inhibition, actives largely listed as inhibitors; actives 4.3% (n = 150,000); AID 894, 2007; active = well fitted inhibition curve with a large enough effect, not every such curve was filed as active; inconclusive = small, poorly fitted or top-dose-only effect, or another doubt; inactive = no such curve, though single readings can be large or run the other way; note: potency is the fitted concentration of half-maximal effect
Target sequence (P15428 whole entry, looked up): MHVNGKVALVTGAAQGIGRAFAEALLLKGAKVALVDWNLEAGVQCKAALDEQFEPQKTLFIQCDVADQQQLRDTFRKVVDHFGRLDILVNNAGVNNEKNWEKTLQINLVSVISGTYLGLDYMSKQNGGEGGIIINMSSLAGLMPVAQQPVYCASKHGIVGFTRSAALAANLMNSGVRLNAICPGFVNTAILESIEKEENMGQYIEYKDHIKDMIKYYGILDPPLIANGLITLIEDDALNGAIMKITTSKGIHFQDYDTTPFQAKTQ
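NADH formation kinetics: reaction with 30 uM PGE2 and 1 mM NAD+ (final), 20 nM enzyme, Tris-HCl pH 8 with Tween 20, after 15 min compound preincubation at room temperature. Fluorescence change, last versus first of five reads.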
NPSR antag: qHTS Assay for Antagonists of the Neuropeptide S Receptor: cAMP Signal Transduction | Q6W5P4 | CHO-NPSR cells, cAMP TR-FRET, antagonist mode | Potency, µM (top dose mostly 38.3 µM), for inactives: at the highest dose activity change, negative = inhibition, most hits filed as inhibitors | actives 1% (n = 220,000) | AID 1461, 2008; note: potency is the fitted concentration of half-maximal effect; nearly all actives have a fitted effect of over 50% in size
Target sequence (Q6W5P4 whole entry, looked up): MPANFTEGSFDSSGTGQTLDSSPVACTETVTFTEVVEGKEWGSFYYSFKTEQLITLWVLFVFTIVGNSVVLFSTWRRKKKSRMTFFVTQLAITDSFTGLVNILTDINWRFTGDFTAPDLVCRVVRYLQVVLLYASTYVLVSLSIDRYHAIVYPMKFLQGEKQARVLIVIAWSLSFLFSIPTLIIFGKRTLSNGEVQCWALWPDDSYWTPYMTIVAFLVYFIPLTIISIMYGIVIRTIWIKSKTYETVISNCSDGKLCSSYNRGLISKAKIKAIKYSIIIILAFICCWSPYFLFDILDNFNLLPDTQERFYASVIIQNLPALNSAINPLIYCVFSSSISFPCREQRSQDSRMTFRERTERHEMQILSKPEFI
Numbers without * were called inactive; ? = inconclusive; . = no result given; [ ] = another dose, or the depositor's remark. Only some compounds are listed: those with a hit (about 11% of all), similar ones and a draw of the others. Unless noted, calls come from the whole dose curve; as a rule, active = well fitted curve in the direction sought with a large enough effect; inconclusive = small, poorly fitted or top-dose-only effect, or another doubt; inactive = no such curve, though single readings can be large; an effect the other way counts as inactive or inconclusive. Unless noted, % is set by controls: 0 for no effect and ±100 for the full control effect.

SMILES | ALDH1A1 inh | IMPase cell inh | PNC inhibitor | IMPase Li inh | HPGD inh | NPSR antag
Cc1ccccc1-c1nc2sc3c(c2c(=O)n1N)CCCC3 | ? | 4 | ? | 9%[38.3 µM] | 25µM* | -22%[46.1 µM]
CCC(=O)c1ccc(N2CCN(C(=O)Cc3ccccc3)CC2)c(F)c1 | ? | 6[1.84 µM] | -29 | 41%[38.3 µM] | -27% | -12%[46.1 µM]
O=C(Nc1cccc(S(=O)(=O)N2CCOCC2)c1)c1ccc2c(=O)n3c(nc2c1)CCCCC3 | 5.6µM* | . | . | 22% | . | 8%
c1ccc(-c2cnc(-c3cccnc3)o2)cc1 | ? | -2 | -84* | -4%[38.3 µM] | ? | -24%[46.1 µM]
CC(NC(=O)C1CCCC1)c1ccc2c(c1)OCCO2 (stereo not drawn) | 3% | 1 | -8 | -8%[38.3 µM] | -25% | 2%[46.1 µM]
CCCC(=O)Nc1cc(S(=O)(=O)N(CC)CC)ccc1Cl | 13µM* | . | -19 | 7% | -24% | -3%
FC(F)(F)c1nc(NCC2CCCO2)c2nnn(Cc3ccccc3Cl)c2n1 (stereo not drawn) | -9% | . | . | 11% | . | -42%
COc1cc2c(cc1OC)CN(C(=O)c1ccc(Br)o1)CC2 | . | . | . | . | . | -8%
C=CCc1cccc(OC)c1OCCOCCn1ccnc1 | 20µM* | . | 17 | 6% | -1% | 16%
Clc1ccc(-c2nnc(-c3ccco3)nc2N2CCCCC2)cc1 | 2.2µM* | . | ? | 7% | ? | -32%
O=C(NC(=S)Nc1ccc2c(c1)OCCO2)c1cccc(Br)c1 | 14µM* | . | -26 | 13% | -16% | -3%
CCC(C)(C)n1nnnc1C(c1cc2cc(C)ccc2[nH]c1=O)N1CCCc2ccccc21 (stereo not drawn) | -2% | 8 | 11 | 31%[38.3 µM] | -5% | ?
Cc1cc(C)c2nc(NC(=O)c3ccc4c(=O)n5c(nc4c3)CCCCC5)sc2c1 | ? | 2 | -18 | 5% | -15% | 2%[46.1 µM]
Cc1ccc(C(=O)NCCn2cc(SCC(=O)Nc3cc(C)on3)c3ccccc32)cc1 | 13µM* | 12 | ? | 11%[38.3 µM] | -6% | -7%[46.1 µM]
Cc1ccc(-c2c(C(=O)N(C)Cc3ccccc3)oc(=O)c3ccccc23)cc1 | 1.8µM* | . | 28 | 8% | -13% | ?
CC(=O)N1CCC[C@@]2(CCN(c3ccccc3)C2)C1 | 2% | . | . | 26% | -10% | .
CCOC(=O)c1ccc(Nc2nnc3nc(C)cc(C)n23)cc1 | ? | 4 | 6 | 11% | 22µM* | 16%[46.1 µM]
N#CC1=C(N)Oc2n[nH]c(-c3cccs3)c2C1C1C=CCCC1 (stereo not drawn) | -11% | 5 | 12 | 25%[38.3 µM] | -5% | -20%[46.1 µM]
Cc1cccc(NC(=O)CN2C(=O)S/C(=C\c3ccccn3)C2=O)c1 | 4% | . | . | 4% | . | 3%
CC(C)CN1CCC2(CC1)CCN(C(=O)c1ccncc1)CC2 | 17% | . | . | 18% | -3% | .
Clc1ccc(-c2nnc(CSc3nnc(-c4cccs4)n3Cc3ccccc3)o2)cc1 | -3% | . | -11 | 18% | -8% | -8%
COc1ccc(NCc2nnc(SCC(=O)N3CCCc4ccccc43)o2)cc1 | ? | -13 | 37 | 0%[38.3 µM] | -1% | -17%[46.1 µM]
O=C(CSCc1ccc(F)cc1)NC1CCCC1 | -5% | -6 | -1 | -6%[38.3 µM] | -19% | -2%[46.1 µM]
CCCCSc1nnc(CSc2nc3nc(C)cc(C)n3n2)o1 | -7% | 8 | -6 | 1%[38.3 µM] | 25µM* | -13%[46.1 µM]
CCOc1ccc2nc3sc(C(=O)N4CCN(C)CC4)c(N)c3cc2c1 | -11% | 11 | -1 | 27%[38.3 µM] | 14µM* | -19%[46.1 µM]
SMILES | ALDH1A1 inh | IMPase cell inh | PNC inhibitor | IMPase Li inh | HPGD inh | NPSR antag
COc1ccc(C2CC(c3ccc(F)cc3)Nc3nc(N)nn32)cc1OC (stereo not drawn) | 16% | 3 | 49 | -5%[38.3 µM] | -9% | -4%[46.1 µM]
CCCOc1ccc(N2C(=O)CC(N(Cc3ccccc3)N=O)C2=O)cc1 (stereo not drawn) | . | . | . | . | . | -15%
COc1c(C)cc(C(=O)C2CCCN(C(=O)CCCn3cncn3)C2)cc1C (stereo not drawn) | . | . | . | . | . | 3%
O=C(O)c1cc(-c2ccccc2)on1 | ? | -7 | 26 | 30%[38.3 µM] | -28% | -2%[46.1 µM]
CC(=O)c1cc2c(cc1NC(=O)CCn1cccc1)OCO2 | 32µM* | -6 | 1 | 1%[38.3 µM] | -19% | -7%[46.1 µM]
COc1ccc(NC(=S)NNC(=O)Cn2nc([N+](=O)[O-])cc2C)cc1 | -4% | -11 | -24 | -3%[38.3 µM] | -6% | 6%[46.1 µM]
Cc1ccc(S(=O)(=O)NCCSc2nnnn2-c2cc(C)ccc2C)cc1 | 0.89µM* | 5 | -21 | 3%[38.3 µM] | -5% | ?
NC(=S)N/N=C/c1coc2c(ccc3ccccc32)c1=O | 2.2µM* | 1 | -28 | 4% | -12% | -1%[46.1 µM]
COCCCn1c(SCC(=O)NCc2ccco2)nc2sc3c(c2c1=O)CCC3 | -2% | 7 | 1 | . | . | -21%[46.1 µM]
CCCCC#Cc1nc(N)c2ncn([C@@H]3O[C@H](C(=O)NCC)[C@@H](O)[C@H]3O)c2n1 | 7.9µM* | . | . | 5% | -7% | -25%[46.1 µM]
N#C/C(=C1/CCCCCN1)c1nc2ccccc2[nH]1 | 8.9µM* | 11 | -18 | 7%[38.3 µM] | -26% | 1%[46.1 µM]
CCOC(=O)CSc1nc2c(c(=O)[nH]c(=O)n2C)n1C/C=C(/C)Cl | 18µM* | -14 | 17 | 0%[38.3 µM] | 20µM* | -4%[46.1 µM]
O=c1c(CCc2ccccc2)nc2cncnc2n1-c1ccccc1 | ? | . | . | 20% | -28% | .
CC1(C)CC(=O)C2=C(C1)Nc1[nH]c(=S)[nH]c(=O)c1C2c1ccccc1 (stereo not drawn) | ? | 10 | -21 | ? | 8.9µM* | -20%[46.1 µM]
CCOC(=O)/C=C/C(=O)Nc1ccc(S(=O)(=O)N2CCCCCC2)cc1 | 3.5µM* | . | . | 2% | . | -16%
C=CCOCCN1C(=O)C2C3C=CC(C2C1=O)C1C2C(=O)N(CCOCC=C)C(=O)C2C31 (stereo not drawn) | 14µM* | . | . | -4% | . | 15%
COc1ccccc1NC(=O)c1oc2ccccc2c1NC(=O)c1ccco1 | ? | 3 | ? | ? | ? | 1%[46.1 µM]
Cn1c(/C(C#N)=C(\O)COc2ccc3ccccc3c2)nc2ccccc21 | ? | 6 | ? | 7.1µM* | ? | ?
CCOC(=O)c1cnn(-c2ccccc2)c1NC(=O)c1ccccc1C | ? | ? | -19 | -11%[38.3 µM] | -3% | -22%[46.1 µM]
FC(F)(F)c1ccccc1/C=N/Nc1ccccn1 | -2% | . | . | 9% | . | -23%
N#Cc1ccsc1NC(=O)CN1CCN(c2ccccn2)CC1 | 8% | -1 | 14 | 15%[38.3 µM] | -3% | -9%[46.1 µM]
